Screening results deposited in PubChem by The Scripps Research Institute Molecular Screening Center.
A selection: hits, their analogues and other compounds. The true share with any hit is near 1.1%.
PKA-R2B activ = PKA-R2B complex activation; hit rate 0.079% among 340,000; AID 504700; PKA-R2B holoenzyme dissociation, Cy5-IP20 fluorescence polarization; R2B truncated from residue 108, S112A mutant; 0% DMSO only, 100% 113 µM cGMP; activation, % at 11.4 µM;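 active = activation above a cutoff set at the mean over all compounds plus 3 SD, cut at about 18% in these data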;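 note: higher means more holoenzyme dissociation and a rise in polarization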
Target sequence (P31323 whole entry, looked up, other chains not shown, the tested form may be a part): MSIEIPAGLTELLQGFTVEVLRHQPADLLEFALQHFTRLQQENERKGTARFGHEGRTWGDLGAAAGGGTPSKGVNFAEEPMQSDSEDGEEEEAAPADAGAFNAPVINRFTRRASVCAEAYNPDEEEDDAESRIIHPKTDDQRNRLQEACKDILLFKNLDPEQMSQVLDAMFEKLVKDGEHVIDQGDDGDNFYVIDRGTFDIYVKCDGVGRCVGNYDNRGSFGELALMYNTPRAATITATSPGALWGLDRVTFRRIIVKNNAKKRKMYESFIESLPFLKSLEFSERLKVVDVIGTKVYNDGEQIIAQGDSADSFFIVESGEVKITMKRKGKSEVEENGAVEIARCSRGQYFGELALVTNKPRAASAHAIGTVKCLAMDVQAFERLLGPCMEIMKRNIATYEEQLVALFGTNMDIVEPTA
MsrA inhibitor = inhibitors of bovine MsrA; purified bovine MsrA, absorbance read-out; hit rate 0.75% among 360,000; inhibition, % at 15.5 µM; in the data active = inhibition above about 4.5%
PKA-R1A activ = activates the PKA-R1A holoenzyme complex; PKA-R1A dissociation, Cy5-IP20 fluorescence polarization; scaled: DMSO 0%, 113 µM cGMP 100%; hit rate 0.083% among 340,000; activation, % at 11.4 µM; P00514+P68181;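 active = percent activation above the mean of all tested compounds plus 3 SD, cut at about 19% in these data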;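 note: higher means more PKAc released from R1A so a rise in polarization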
MsrA act = bovine methionine sulfoxide reductase A activation; hit rate 0.3% among 360,000; activation, % at 10.6 µM; purified bovine MsrA, absorbance read-out; in the data active = activation above about 7.5%
MsrA act confirm = confirmation of bovine methionine sulfoxide reductase A activators. hit rate 12% among 1,000. activation, % at 10.6 µM. shares compounds with MsrA act. AID 602270. purified bovine MsrA, absorbance read-out; in the data active = activation above about 4%;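 note: enzyme coupled to thioredoxin and thioredoxin reductase with NADPH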
Of the large screens only hits and unclear results are named; the others gave an inactive call (follow-up assays come after a bar, where shown).

COc1cccc(CCOC(=O)c2c(-c3ccsc3)oc3c2C(OC(C)=O)CCC3)c1 (centres undefined)	none (no result: PKA-R2B activ, PKA-R1A activ)
COc1ccc(-c2ccc(/C=N/NC(=O)Cc3nnc(N)s3)o2)cc1Cl	none (no result: PKA-R2B activ, PKA-R1A activ)
COc1ccc(-c2nnn3c2C2c4cc(-c5cccc(F)c5)ccc4CCN2C(=O)C3)cc1 (centres undefined)	none (no result: PKA-R2B activ, PKA-R1A activ, MsrA act)
COC(=O)C(=Cc1ccncc1)c1cccc2ccccc12	none
Cc1nn(CC(=O)NCCCN2CCOCC2)c(C)c1[N+](=O)[O-]	MsrA act 14 | MsrA act confirm inactive
Cc1cc2c(nc1C)CCCN2Cc1ccccc1C(F)(F)F	none (no result: PKA-R2B activ, PKA-R1A activ, MsrA act)
CC(C)CNc1cccc2c1S(=O)(=O)N[C@@H](CC(C)C)CO2	none (no result: PKA-R2B activ, PKA-R1A activ, MsrA act)
CCCCCCCCN1C(=O)[C@@H](CC(=O)N2CCC(c3ccccc3)CC2)C[C@@]2(C(=O)OC)C1=C[C@H](C1CCCC1)O[C@@H]2C	none (no result: PKA-R2B activ, PKA-R1A activ, MsrA act)
CN1CCN(S(=O)(=O)c2cccc(C(=O)N(Cc3nnc(-c4ccccc4Cl)o3)C3CC3)c2)CC1	MsrA act 7.8 | MsrA act confirm inactive
O=C1C=C(c2c(O)ccc3ccccc23)c2ccccc2C1=O	MsrA act 21 | MsrA act confirm 12
O=C(N[C@H](Cc1ccccc1)C(=O)NCCCc1ccccc1)[C@H]1O[C@@H](n2ccc(=O)[nH]c2=O)[C@H](O)[C@@H]1O	none (no result: PKA-R2B activ, PKA-R1A activ, MsrA act)
COc1cc(C[C@@H]2C(=O)OC[C@H]2Cc2ccc(OC)c(OC)c2)ccc1O	MsrA act 11 | MsrA act confirm inactive
CC(=O)Nc1ccc2sn(-c3ccccc3)c(=O)c2c1	MsrA act 9.8 | MsrA act confirm 5.7
CCCCNC(=O)C1CC(=O)N(CCC(C)C)C1 (centres undefined)	none
CCOC(=O)N(C)c1c(CC)nc2c(OCc3cccc(Cl)c3)cccn12	MsrA act 9.2 (no result: PKA-R2B activ, PKA-R1A activ) | MsrA act confirm inactive
Cc1ccc(C2(C)NC(=O)N(CC(=O)Nc3ccc4c(c3)OCO4)C2=O)cc1 (centres undefined)	MsrA act 11 | MsrA act confirm inactive
O=C(Nc1ccccc1F)c1coc(=O)c(Br)c1	none
CCCCC(=O)NNC(=S)NC(=O)c1ccc([N+](=O)[O-])cc1	MsrA act 7.8 | MsrA act confirm 4.5
CSC1=NCCN1S(=O)(=O)c1ccc(NC(C)=O)cc1	MsrA act 21 | MsrA act confirm inactive
OCCNCCSc1ccc(Cl)cc1	MsrA act 9.3 | MsrA act confirm inactive
CCOC(=O)c1cnc2c3c(noc13)CCC2	none (no result: PKA-R2B activ, PKA-R1A activ, MsrA act)
COc1cc2c(cc1OC)[C@@H](NC(=O)c1ccncc1)[C@H](C)[C@H]2c1ccccc1	none (no result: PKA-R2B activ, PKA-R1A activ, MsrA act)
CCCCCN(C(=O)CCC(=O)OCC(=O)N1CCCCC1C)c1c(N)n(CCCC)c(=O)[nH]c1=O (centres undefined)	none
CCCCC(=O)NNC(=S)NC(=O)c1ccc(C)cc1	none
CCN=C1NC(c2ccccc2C(F)(F)F)C(C(=O)OC)=C(C)N1Cc1ccc(C(F)(F)F)cc1 (centres undefined)	none (no result: PKA-R2B activ, PKA-R1A activ, MsrA act)
CCOc1ccc(NC(C(=O)Nc2cccc(C(C)=O)c2)c2ccccc2)cc1 (centres undefined)	MsrA act 9.5 | MsrA act confirm 10
COc1ccc(-c2ccc3c(n2)CCCN3S(=O)(=O)c2ccccc2C)cc1	none (no result: PKA-R2B activ, PKA-R1A activ, MsrA act)
COC(=O)C1=C(C)N(C)C(=NCC2CC2)NC1c1ccc(F)cc1 (centres undefined)	none (no result: PKA-R2B activ, PKA-R1A activ, MsrA act)
CC1CCCC(NC(=O)c2ccncc2)C1C (centres undefined)	none
COc1ccc(Cc2c(-c3ccc(OC)c(OC)c3)nc3ccc(C)cn23)c(C)c1	MsrA act 13 (no result: PKA-R2B activ, PKA-R1A activ) | MsrA act confirm inactive
CCCCn1nnnc1C(c1cc2ccccc2o1)N1CCN(C/C=C/c2ccccc2)CC1 (centres undefined)	none (no result: PKA-R2B activ, PKA-R1A activ)
O=C(N[C@@H](Cc1cccnc1)C(=O)N1CCC[C@H]1C(=O)NCCc1ccccc1Cl)c1ccco1	none (no result: PKA-R2B activ, PKA-R1A activ, MsrA act)
CC(C)C[C@@H]1O[C@H](CCc2ccccc2)Cc2[nH]c(=S)[nH]c(=O)c21	MsrA act 10 (no result: PKA-R2B activ, PKA-R1A activ) | MsrA act confirm inactive
Nc1nc2c(ncn2[C@@H]2O[C@H](C(=O)NCCc3c[nH]c4ccccc34)[C@@H](O)[C@H]2O)c(=O)[nH]1	none (no result: PKA-R2B activ, PKA-R1A activ, MsrA act)
Cc1ccc(S(=O)(=O)NC2=NCCCCC2)cc1	MsrA act 13 | MsrA act confirm inactive
COC(=O)c1cc2c(c3c4cc(F)ccc4n(C(=O)c4ccccc4)c13)C(=O)N(C1CCCCC1)C2	none (no result: PKA-R2B activ, PKA-R1A activ, MsrA act)
O=C(CSc1nc2ccccc2c(=O)n1-c1ccc(Cl)cc1)N/N=C/C=C/c1ccccc1[N+](=O)[O-]	MsrA act 8.1 | MsrA act confirm inactive
CCCS(=O)(=O)NC(=O)C1(C)CCCN(C(=O)c2cc3ccccc3s2)C1 (centres undefined)	none (no result: PKA-R2B activ, PKA-R1A activ)
CCC(c1nc2ccccc2[nH]1)n1c(-c2ccc3cc[nH]c3c2)nc2ccccc21 (centres undefined)	none (no result: PKA-R2B activ, PKA-R1A activ, MsrA act)
O=c1c2cc([N+](=O)[O-])ccc2sn1-c1ccccc1	MsrA act 9.8 | MsrA act confirm 7.5
CN(C)c1cccc2c(S(=O)(=O)NC(=O)[C@H]3O[C@@H](n4ccc(=O)[nH]c4=O)[C@H](O)[C@@H]3O)cccc12	none (no result: PKA-R2B activ, PKA-R1A activ, MsrA act)
Cc1cccc(NC(=S)N(CCN(C)C)Cc2cc3cccc(C)c3[nH]c2=O)c1	MsrA act 20 | MsrA act confirm inactive
COc1cccc(C(=O)N[C@@H](Cc2cccnc2)C(=O)N2CCC[C@H]2C(=O)NCc2ccccc2)c1	none (no result: PKA-R2B activ, PKA-R1A activ, MsrA act)
CC1=C(C(=O)Nc2cc(C)ccc2C)C(c2cccs2)NC(=S)N1 (centres undefined)	MsrA act 8.2 | MsrA act confirm inactive
C[C@H](O)[C@@H]1C(=O)N2CCc3c([nH]c4ccccc34)[C@@H]2C[C@@H]1N(C)Cc1ccc(Cl)cc1	MsrA act 7.8 | MsrA act confirm inactive
CCNC(=S)N/N=C/c1ccc(-c2ccccc2)o1	none
COC(=O)[C@]12C[C@H](CC(=O)NCc3cccc(C(F)(F)F)c3)C(=O)N(Cc3ccccc3)C1=C[C@H](C(C)C)O[C@@H]2C1CC1	none (no result: PKA-R2B activ, PKA-R1A activ, MsrA act)
CC(=O)c1nccs1	MsrA act 16 (no result: MsrA inhibitor) | MsrA act confirm inactive
CC(=O)N1CCOC12CCN(Cc1ccccc1)CC2	MsrA act 8.2 | MsrA act confirm inactive
Nc1[nH]c(C(=O)c2ccccc2)c(-c2ccccn2)c1C(=O)c1c[nH]c2ccc(F)cc12	none (no result: PKA-R2B activ, PKA-R1A activ, MsrA act)
COc1ccc(C(C)=O)cc1CN1C(=O)C(C)N(c2ccc(C)cc2)C1=O (centres undefined)	MsrA act 9.0 | MsrA act confirm inactive
CC(C)(C)c1ccc2c(c1)OC(C(=O)N/N=C\c1ccc(-c3cccc(C(=O)O)c3)o1)CO2 (centres undefined)	none
CC(=O)Oc1cc(C)c(Cl)c2c(OC(C)=O)cc(C(C)=O)c(O)c12	none (no result: PKA-R2B activ, PKA-R1A activ, MsrA act)
CCc1cc2c(=O)n(CCC(C)C)c(=S)[nH]c2s1	MsrA act 15 | MsrA act confirm inactive
COc1ccc(/C=C/C(=O)N2CCN(c3ccccc3)CC2)cc1S(=O)(=O)N1CCOCC1	MsrA act 8.8 | MsrA act confirm inactive
CCCNC(=O)CN(Cc1ccco1)S(=O)(=O)c1ccc(OCC)cc1	none
COc1ccccc1CNC(=O)CCCn1nc(C)c2c(C)n(-c3ccccc3)nc2c1=O	MsrA act 12 | MsrA act confirm inactive
Cc1ccc(C(=O)/C=C/c2cc(Br)cc(Br)c2O)o1	none
